Sampled rows, rich in hits. Any-hit rate of the full collection: about 2.9%.
MEKK2wt PB1 HTS = raises or lowers MEK5 binding to wildtype human MEKK2 PB1 domain; binding response (% of control), % at 10 µM; 1.1% of 290,000 active; Q9Y2U5; bead flow cytometry, Alexa488-MEK5 binding to MEKK2 WT; actives lie on both sides; in the data active = binding response below about 67% or above about 130%
MEKK2mut PB1 HTS = signal of MEK5 binding to mutant human MEKK2 PB1 domain. bead flow cytometry, Alexa488-MEK5 binding to MEKK2 mutant. percent response, % at 10 µM. 0.35% of 290,000 active. AID 1530; in the data active = percent response above about 24%, passing the limit was not always enough
Beta2AR agonist = human beta-2 adrenergic receptor agonism by FAP; P07550; Am2.2-beta2AR cells, FAP receptor internalization, flow cytometry; response, % (test concentration not listed); 0.43% of 340,000 active; AID 504454;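 active = response above a set limit, near 3 SD of response in nonfluorescent compounds, cut at about 42% in these data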
Target sequence (P07550 whole entry, looked up): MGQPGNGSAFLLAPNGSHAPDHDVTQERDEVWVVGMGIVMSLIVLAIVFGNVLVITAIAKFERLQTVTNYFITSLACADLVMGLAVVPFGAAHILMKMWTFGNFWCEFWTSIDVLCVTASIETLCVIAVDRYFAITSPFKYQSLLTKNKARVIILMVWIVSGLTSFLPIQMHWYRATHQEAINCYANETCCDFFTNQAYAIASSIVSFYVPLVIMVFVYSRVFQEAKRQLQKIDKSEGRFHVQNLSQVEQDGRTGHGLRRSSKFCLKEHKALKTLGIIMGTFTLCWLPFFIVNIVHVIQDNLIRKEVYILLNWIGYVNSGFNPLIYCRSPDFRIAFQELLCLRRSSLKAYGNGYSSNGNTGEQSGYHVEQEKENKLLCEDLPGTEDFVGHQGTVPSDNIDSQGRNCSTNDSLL
MEKK3 PB1 HTS = MEKK3-MEK5 PB1 interaction, increase or decrease; Q99759; binding response (% of control), % at 10 µM; 1.4% of 290,000 active; bead-based flow cytometry, Alexa488-MEK5 binding to MEKK3; actives lie on both sides; 0 = blocked by unlabeled MEK5, 100 = vehicle;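 active = binding response more than 3 SD above or below the average of its plate-row segment, actives on both sides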;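 note: Alexa488 bead fluorescence after subtracting the streptavidin-only scavenger bead signal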
GRK2 inh = inhibitors of human GRK2 displacing RNA aptamer | P25098 | bead flow cytometry, FAM-aptamer displacement from GRK2 | inhibition of aptamer binding, % at 10 µM | 0.59% of 330,000 active | AID 488847;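 active = inhibition of aptamer binding above 40%, roughly 3 SD of noise, on plates passing a quality check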;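 note: median bead fluorescence of bound FAM aptamer so fluorescent compounds give negative values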
An asterisk follows results filed as active; . = no result given; ! = not active in a repeat; [ ] = dose if it differs, or a comment.

SMILES | MEKK2wt PB1 HTS | MEKK2mut PB1 HTS | Beta2AR agonist | MEKK3 PB1 HTS | GRK2 inh
CCCNC(=O)c1ccccc1NC(=O)COc1cccc2c1OC(C)(C)C2 | . | . | 17 | . | 1
Cc1ccc(C(=O)C(C)OC(=O)C2CCN(c3ccc(C(F)(F)F)cn3)CC2)cc1 (configuration not stated) | . | . | 2 | . | .
O=C(CCn1c(=O)sc2ccccc21)Nc1nccs1 | 105 | 1 | -21 | 104 | 3
Cc1ccccc1NC(=O)CCCN1C(=O)C2CC=CCC2C1=O (configuration not stated) | 105 | 7 | -1 | 101 | 2
O=C1C=CC(=O)c2c(O)c(N3CCN(CCOCCO)CC3)c(Br)c(O)c21 | . | . | 66* | . | .
COC1=CC(=Cc2c(N)n3nc(CC(=O)N4CCCCC4)sc3nc2=O)C=C(OC)C1=O | 70*[inhibitor] | -14 | -568 | 82*[inhibitor] | 3
COc1ccc(/C=C2/C(=O)N(c3ccccc3)N=C2C)cc1Br | 105 | 2 | 76* | 104 | 4
O=[N+]([O-])c1ccc(N/N=C/c2sc(N3CCOCC3)nc2-c2ccccc2)c(S(=O)(=O)Nc2ccccc2Cl)c1 | . | 63* | -295 | 91 | .
O=C1NC(NS(=O)(=O)c2ccccc2)(C(F)(F)F)C(=O)N1c1cccc(Cl)c1 (configuration not stated) | 92 | -7 | 12 | 93 | 0
N=c1n(CCO)c2ccccc2n1Cc1ccc(Cl)cc1 | 104 | 11 | 2 | 100 | 0
Cc1ccccc1-c1nc(CN2CCCC(C(=O)NCCCN3CCOCC3)C2)c(C)o1 (configuration not stated) | . | . | 2 | . | 0
O=[N+]([O-])/C=C/c1cn(Cc2ccc(Cl)cc2)c2ccccc12 | 2.0* | 1 | 38 | 99 | 4
N#C/C(=C\c1cccc([N+](=O)[O-])c1)c1nnc2n1CCCCC2 | 103 | -2 | -11 | 104 | 100*
O=C1Nc2ccccc2S/C1=C\C(=O)N1CCCC1 | 88 | -12 | . | 105 | 81*
Cc1ccccc1CNC(=O)c1cc(COc2ccc(F)cc2F)on1 | 110 | 7 | -1 | 103 | 1
N#C/C(=C/c1ccco1)C(N)=S | 94 | -13 | 1 | 93 | 3
CC1(C)Cc2cccc(Oc3cc(NN4CCCCC4)c([N+](=O)[O-])cc3[N+](=O)[O-])c2O1 | 96 | -6 | 8 | 99 | 6
COc1ccc(C(=O)Nc2ccc(-c3n[nH]c(=S)o3)cc2)cc1 | 101 | -5 | 1 | 100 | 0
COc1c2c(c(C)c3c1C(=O)OC3)O[C@@]1(C)CC[C@@]3(O)C(C)(C)OC(=O)CC[C@]3(C)[C@H]1C2 | 97 | 1 | 9 | 96 | 0
Cc1ccc2c(c1)C1C=CCC1C(C(=O)O)N2 (configuration not stated) | . | . | . | . | 68*
CCOC(=O)NN1C(=O)c2ccccc2NC1c1ccc(OC)cc1 (configuration not stated) | 100 | 0 | -5 | 124 | 0
Clc1ccc2c(N/N=C/c3ccccc3Br)ccnc2c1 | 85 | -2 | 42* | 70*[inhibitor] | 0
Cc1cc(C(=O)OCC(=O)N(CC(C)C)c2c(N)n(Cc3ccccc3)c(=O)[nH]c2=O)c(C)o1 | . | . | -1 | . | 1
OC1CCN(C(=S)NCCc2ccccc2)CC1 | 105 | 6 | -9 | 104 | 0
COc1ccc(/C=C(\NC(=O)c2ccc(OC)cc2)C(=O)Nc2ccccc2C(=O)O)cc1 | 92 | -3 | -2 | 92 | 2
SMILES | MEKK2wt PB1 HTS | MEKK2mut PB1 HTS | Beta2AR agonist | MEKK3 PB1 HTS | GRK2 inh
Cc1ccc(-n2nc3c(N4CCC(C(=O)NCCc5ccco5)CC4)nnc(C)c3c2C)cc1 | 108 | 1 | 13 | 102 | 0
O=C(Nc1cc2cccc([N+](=O)[O-])c2oc1=O)c1cccs1 | -8.0* | 1 | -3 | 87 | 1
C=CCOc1ccc(CNn2c(C)n[nH]c2=S)cc1OC | 110 | 9 | 12 | 108 | 0
OCC(O)[C@@H](O[C@H]1O[C@H](CO)[C@@H](O)[C@H](O)[C@H]1O)[C@H](O)[C@@H](O)CO (some centres not stated) | . | . | 0 | . | 0
COc1ccc(NC(=O)/C(Cl)=C(/Cl)S(=O)(=O)Cc2ccc(C)cc2)cn1 | 97 | -4 | 62* | 97 | .
COCCn1c(SCC(=O)Nc2ccc(C)cc2)nc2c(oc3ccccc32)c1=O | 101 | 0 | -4 | 113 | 0
O=C(O)C1Nc2c(cccc2C(F)(F)F)C2C=CCC12 (configuration not stated) | 96 | -4 | . | 99 | 75*
CCC(=O)Nc1cccc(C(=O)/C=C/c2ccccc2)c1 | 95 | -3 | 54* | 97 | 2
COc1ccc(C(c2nnnn2C(C)C)N2CCN(C(=O)c3ccco3)CC2)cc1 (configuration not stated) | 46*[inhibitor] | -20 | 22 | 53*[inhibitor] | 2
Cc1nc(C)c(C(=O)NNS(=O)(=O)c2ccc3ccccc3c2)s1 | 102 | -1 | -7 | 100 | 1
CCN(CC)CCN(C(=O)/C=C/c1cccs1)c1nc2ccc(Cl)cc2s1 | 156* | 13 | 13 | 103 | 0
COc1cc(/C=C(\C#N)C(=O)Nc2ccc(C(=O)O)cc2)ccc1OC(=O)c1cccc(F)c1 | 93 | -4 | 0 | 103 | 42*
CC(=O)N1CC[n+]2c(-c3ccc(Cl)cc3Cl)csc21 | 88 | -3 | -3 | 87 | 52*
CCNC(=O)c1cc2c(=O)n3cccc(C)c3nc2n(CCc2ccccc2)c1=N | 119 | 7 | 89* | 120 | 9
Cn1c2ccccc2c2ccc3c(c21)C(=O)C=CC3=O | . | . | 76* | . | .
CC(=O)Nc1ccc(S(=O)(=O)NNC(=O)c2ccc3c(c2)OCO3)cc1 | 106 | 4 | -1 | 104 | 0
Cc1cc(=O)cc(C)n1-c1ccccc1N | 111 | 19 | 45* | 109 | 2
CCCN1CCc2c(sc(NC(=O)C3CCN(S(=O)(=O)c4cccs4)CC3)c2C(N)=O)C1 | . | . | 7 | . | 0
CCCCNC(=O)c1cc2c(=O)n3cccc(C)c3nc2n(Cc2ccccc2)c1=N | 96 | -1 | 87* | 97 | 4
O=C(c1cccs1)N1CCc2c([nH]c3ccccc23)C1c1ccc(Cl)cc1 (configuration not stated) | 90 | -17 | 6 | 101 | 0
Cc1cccc(C(C)C)c1NS(=O)(=O)c1cn(C)nc1C | 104 | 3 | -3 | 102 | 0
C=C1C(=O)C23CCC4C(C)(C(=O)OC)CCCC4(C)C2CCC1(O)C3 (configuration not stated) | . | . | 96* | . | .
O=C(N=C1SC2CS(=O)(=O)CC2N1Cc1ccc(F)cc1)C1CCCO1 (configuration not stated) | 106 | 9 | -3 | 104 | 0
C#Cc1ccc(C(=O)Nc2ccc(N3CCC(C)CC3)c(C(N)=O)c2)cc1 | 99 | -4 | 9 | 106 | 0

Screens from PubChem BioAssay.
